Rv3671c inh = inhibitors of M. tuberculosis serine protease Rv3671c. P9WHR9. AID 2606. inhibition, % at 5.96 µM. hit rate 0.048% among 320,000; in the data active means inhibition above about 38%;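 further: extracellular domain of Rv3671c used as enzyme; 0% = enzyme with DMSO and 100% = no enzyme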
UGM FP inh = inhibitors of M. tuberculosis UDP-galactopyranose mutase | purified UGM, fluorescence polarization probe displacement | hit rate 0.06% among 320,000 | inhibition, % at 10 µM; in the data active means inhibition above about 10%, passing the limit was not always enough
GDH-TPI counter-1 = GDH-TPI coupled enzyme inhibition counter-screen. inhibition, % at 4.8 µM. hit rate 1.2% among 360,000. AID 588335. GDH-TPI coupled enzyme counterscreen, NADH absorbance; in the data active means inhibition above about 30%;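 further: 0% = DMSO wells and 100% = wells lacking the enzyme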
Mtb hypoxia rep = reduces hypoxia-regulated biosensor signal in M. tuberculosis; M. tuberculosis hypoxia-regulated fluorescent reporter, fluorescence; fluorescence inhibition, % (concentration not given with the values); hit rate 0.1% among 300,000; AID 1159583; in the data active means fluorescence inhibition mostly above about 23%, no sharp cut-off; inactive means mostly below about 17%
FadD28 binding = M. tuberculosis FadD28 bisubstrate binding inhibition; hit rate 0.22% among 360,000; AID 588549; inhibition, % at 12.5 µM; FadD28 bisubstrate probe binding, fluorescence polarization; in the data active means inhibition above about 8.5%, passing the limit was not always enough
FBA Mtb inh = inhibits M. tuberculosis FBA enzyme; P9WQA3; hit rate 2.3% among 360,000; purified M. tuberculosis FBA, fluorescence read-out; AID 588726; inhibition, % at 1 µM;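 further: 0% = vehicle and 100% = reference inhibitor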
Target sequence (P9WQA3 whole entry, looked up): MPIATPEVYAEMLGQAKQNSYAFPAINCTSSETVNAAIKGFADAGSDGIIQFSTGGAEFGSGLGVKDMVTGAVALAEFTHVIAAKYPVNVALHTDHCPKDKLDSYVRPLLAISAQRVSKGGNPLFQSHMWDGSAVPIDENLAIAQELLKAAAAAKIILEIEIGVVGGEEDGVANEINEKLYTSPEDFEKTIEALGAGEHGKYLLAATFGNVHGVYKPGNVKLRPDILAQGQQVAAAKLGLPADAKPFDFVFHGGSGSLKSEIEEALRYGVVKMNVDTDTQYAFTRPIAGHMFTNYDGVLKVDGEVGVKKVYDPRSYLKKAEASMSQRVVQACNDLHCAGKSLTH
Mtb FBA inh conf = Mtb FBA inhibition, confirmed. hit rate 78% among 5,600. AID 651616. inhibition, % at 1 µM. purified M. tuberculosis FBA, fluorescence read-out. shares compounds with FBA Mtb inh;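 further: 0% = vehicle wells and 100% = reference inhibitor wells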
GDH-TPI counter-2 = inhibits GDH-TPI coupling enzymes, flagging Mtb FBA hits | inhibition, % at 1 µM | shares compounds with FBA Mtb inh | GDH-TPI coupled enzyme counterscreen, fluorescence | hit rate 81% among 5,600; in the data active means inhibition above about 10%
GDH-TPI dose = counter-screen for M. tuberculosis FBA inhibitors: GDH-TPI dose response | shares compounds with FBA Mtb inh | GDH-TPI coupled enzyme assay, fluorescence, artifact counterscreen | IC50, µM | hit rate 79% among 170 | AID 652145; call rule not given here
Starred values were filed as active, the others as inactive; nt = no result given; + = active, no number. Rows were chosen to be rich in hits. Some 3.5% of all compounds tested hit in one or more screens of this group. Unless noted, no stated cut-off is given here; in the data, active means inhibition above about 27%; inactive means the rest.

SMILES	Rv3671c inh	UGM FP inh	GDH-TPI counter-1	Mtb hypoxia rep	FadD28 binding	FBA Mtb inh	Mtb FBA inh conf	GDH-TPI counter-2	others
O=c1ccn(C2OC(COS(=O)(=O)O)C(O)C2O)c(=O)[nH]1 (centres undefined)	nt	nt	nt	20.3	nt	nt	nt	nt
CNc1cncc(-c2cc(OC)c(OC)c(OC)c2)n1	nt	nt	23.4	nt	0.9	96.2*	+	+
COc1ccc(C(=O)N=c2c(C#N)cc3c(=O)n4cccc(C)c4nc3n2Cc2ccco2)cc1	nt	nt	nt	5.2	nt	nt	nt	nt
CCN1C(=O)[C@H]2[C@@H](c3ccc(-c4ccc(OC)cc4)cc3)N[C@@](C)(C(=O)OC)[C@H]2C1=O	-3.0	2.0	12.7	1.0	0.0	99.8*	134.9*	93.6*
CCCc1nc2ccc(C)cn2c1Cc1cccc(Cl)c1	nt	nt	nt	nt	-7.1	27.2*	+	167.8*
CCOC(=O)c1sc2nc(C)nc(NCc3cccnc3)c2c1C	-7.1	0.3	0.0	-1.9	-4.0	43.8*	107.5*	87.9*
COC(=O)c1sc2ccccc2c1C(=O)OC	nt	nt	8.6	-6.3	-0.2	-1.2	nt	nt
CCn1cc(C2C(C(=O)Nc3ccc(Br)cn3)=C(C)NC3=C2C(=O)CCC3)c(C)n1 (centres undefined)	-6.8	1.9	12.8	2.4	0.1	32.8*	131.9*	94.0*
CC(=NNC(=O)c1cccnc1)c1ccc(-c2ccccc2)cc1	nt	nt	nt	6.6	nt	nt	nt	nt
CCCCC(=O)Nc1ccc2c(c1)nc1n2CCN(CCOC)C1	nt	nt	6.6	3.0	-3.9	51.5*	16.3	12.3*
Cc1nc2oc3c(NCc4ccccn4)ncnc3c2c2c1COC(C)(C)C2	-5.2	0.4	9.1	5.1	-1.0	93.6*	86.2*	74.3*
Cc1ccccc1C(=O)N=c1c(C#N)cc2c(=O)n3cccc(C)c3nc2n1Cc1ccco1	-9.3	7.1	nt	-4.2	nt	nt	nt	nt
O=C(CON=Cc1ccc(OC(F)F)cc1)NCc1ccco1	nt	nt	nt	12.4	nt	nt	nt	nt
CCCCCCSc1cc(-c2nc3ccc(C)cn3c2NCc2ccccc2)ccc1OC	10.4	-1.9	10.9	4.2	-0.9	28.5*	188.5*	135.6*
Cc1c(C)c2ccc(OCC(=O)N3CCN(Cc4ccccc4)CC3)cc2oc1=O	3.3	-0.5	2.9	-1.8	-0.9	0.4	nt	nt
CCn1ccnc1CN(C)Cc1cn[nH]c1-c1ccc(F)cc1F	7.6	-2.3	1.3	3.0	-2.0	90.5*	0.4	-5.5
O=C(O)c1ccc(C=NNc2ncc(C(F)(F)F)cc2Cl)cc1	nt	nt	nt	0.1	nt	nt	nt	nt
COCCCNC(=O)/C(C#N)=C/c1c(N2CCN(c3ccccc3)CC2)nc2ccccn2c1=O	-2.4	1.9	6.0	10.6	-0.9	91.3*	112.3*	121.3*
COc1ccc(C(=O)NN=Cc2ccc(OC)c(COc3ccc(F)cc3)c2)cc1	nt	nt	nt	-1.6	nt	nt	nt	nt
Cc1nc2ccc(NC(=O)CCS(=O)(=O)c3ccccc3)cc2s1	2.0	0.6	6.9	-4.0	-4.0	1.6	nt	nt
Cc1cc(C(=O)NN=Cc2sc(N3CCOCC3)nc2-c2ccccc2)c(C)o1	nt	nt	nt	-12.5	nt	nt	nt	nt
Cc1nn2c(=O)c(NC(=O)c3ccc(Cl)cc3)cnc2s1	4.2	-2.1	6.9	3.8	-0.9	65.0*	43.8*	28.4*
COc1ccc(S(=O)(=O)NCCC(=O)OCc2cc(=O)oc3cc(C)ccc23)cc1[N+](=O)[O-]	nt	nt	6.0	0.5	-3.7	1.4	nt	nt
Fc1cnc(N2CCOCC2)nc1N1CCc2ccccc21	1.1	-0.7	29.0	7.4	-1.8	-1.9	nt	nt
CC1CCCN(S(=O)(=O)c2ccc3c(c2)c(=O)nc2ccccn23)C1 (centres undefined)	-1.6	-4.9	11.9	8.0	-2.4	65.6*	89.0*	64.6*
SMILES	Rv3671c inh	UGM FP inh	GDH-TPI counter-1	Mtb hypoxia rep	FadD28 binding	FBA Mtb inh	Mtb FBA inh conf	GDH-TPI counter-2	others
COc1cc(C2N(C)C(=O)c3ccccc3N2C)ccc1O (centres undefined)	-0.3	1.6	0.0	13.8	-4.0	76.2*	-5.3	-6.7
CC1=CC2=NC(=O)CC(C)(C(=O)N(CC(=O)NC3CCCC3)c3ccccc3C)N2C=C1 (centres undefined)	0.4	-3.5	10.1	9.2	-0.3	62.0*	+	+
CCOC(=O)c1sc2nc(CC(=O)OC)nc(N3CCN(c4ccccn4)CC3)c2c1C	-3.9	3.0	16.7	9.7	-3.0	1.9	nt	nt
CCCOP(=O)(O)c1c([N+](=O)[O-])cc(C(F)(F)F)cc1[N+](=O)[O-] (tested in a mixture with another compound)	0.2	-1.4	1.6	13.7	-0.6	-2.6	nt	nt
CCc1noc(C)c1C(=O)N1CCN(S(=O)(=O)c2ccc(Cl)cc2)CC1	4.0	4.0	-9.6	0.9	-3.1	33.3*	94.4*	79.0*
O=C(O)c1cc(NN=Cc2ccc(N3CCOCC3)s2)ccc1Cl	nt	nt	nt	11.8	nt	nt	nt	nt
COc1ccc2nc(CC(C)(C)CC(=O)O)c[n+]([O-])c2c1	11.5	-0.6	8.8	8.3	-0.9	63.6*	+	+
COc1ccc(S(=O)(=O)NCCc2cn3nc(C)c(C)nc3n2)cc1	8.4	1.3	0.9	-8.3	-0.4	59.2*	-4.1	-3.2
Oc1ccc(C=NNc2ncnc3c2ncn3Cc2ccccc2)cc1O	nt	nt	nt	3.7	nt	nt	nt	nt
CC(=NNC(=O)c1c(Cl)c(C)nn1C)c1cccc(NC(=O)c2cccc(F)c2)c1	nt	nt	nt	8.8	nt	nt	nt	nt
COc1ccc2nc(N=Cc3cccc(OC)c3O)sc2c1	nt	nt	nt	9.6	nt	nt	nt	nt
O=C(CSc1nc2ccccc2c(=O)[nH]1)Nc1ccccc1N1CCOCC1	0.7	2.7	6.3	14.8	-3.2	33.3*	96.9*	77.5*
Cc1ccc(-c2nc3ncccc3o2)cc1NC(=S)NC(=O)c1ccco1	-13.2	-0.9	-0.4	-2.6	-2.6	1.6	nt	nt
COCCn1c(=N)c(S(=O)(=O)c2ccc(F)cc2)cc2c(=O)n3cccc(C)c3nc21	-1.0	-1.8	-13.3	-6.1	-3.8	-3.1	nt	nt
C(=NN(Cc1ccccc1)c1ccccc1)c1ccco1	nt	nt	nt	-1.7	nt	nt	nt	nt
CN(C)c1cccc(C(=O)OCc2cc(=O)oc3cc(O)ccc23)c1	-6.5	3.3	12.1	-2.3	4.0	54.6*	+	+
COc1ccc(C(=O)NN/C(=N/S(=O)(=O)c2ccc(C)cc2)c2ccccc2)cc1	4.2	-2.6	6.5	22.1	-0.5	58.6*	+	+
CCN1CCN(c2nc3c(C)cccn3c(=O)c2/C=C(\C#N)C(=O)NCCOC)CC1	0.4	0.6	15.6	4.5	0.2	97.3*	62.7*	44.8*
CCCN(CC1CC1)C(=O)COC(=O)c1oc2ccc(OCC)cc2c1C	-4.4	-4.9	9.5	-13.9	-1.7	41.9*	+	185.6*
O=C1NC(Cc2ccccc2)COC(=O)C(Cc2ccc(F)cc2)CCC=CCC1CC(=O)N(CCO)Cc1ccccc1 (centres undefined)	nt	nt	nt	6.0	nt	nt	nt	nt
CN(C)C(=O)Oc1ccc(-c2cn3cc(C(F)(F)F)ccc3n2)cc1	-0.1	1.9	5.8	2.0	-2.9	34.2*	70.0*	58.5*

Screens (PubChem)
